Source: PubChem
VACV mCherry inh: vaccinia inhibition (mCherry reporter) | actives 0.63% (n = 310,000) | Potency, µM (top dose mostly 36.5 µM), without a hit: at the highest dose activity change, negative = inhibition, usual class: inhibitors | Vaccinia virus mCherry reporter infection, fluorescence; calls by dose curve; tested in A549 cells; also: nearly all actives have a fitted effect of over 35% in size
Marburg entry inh: blocks Marburg virus binding to or entry into cells. Marburg virus pseudotyped entry inhibition, cell reporter. Potency, µM (top dose mostly 37.8 µM), without a hit: at the highest dose activity change, negative = inhibition, hits mostly inhibitors. actives 1.8% (n = 300,000). AID 540276; calls by dose curve; tested in HEK293 cells
Vaccinia Venus: vaccinia inhibition (Venus reporter). Vaccinia virus Venus reporter expression, fluorescence. Potency, µM (highest dose often 36.5 µM), inactives show at the top dose activity change, negative = inhibition, hits mostly inhibitors. actives 0.46% (n = 330,000). AID 720580; calls by dose curve; tested in A549 cells; also: nearly all actives have a fitted effect of over 30% in size
Lassa entry inh: inhibitors of Lassa virus binding or cell entry. actives 1.2% (n = 300,000). Lassa virus pseudotype entry inhibition, cell reporter. Potency, µM (doses to about 37.9 µM), for the others: top-dose activity change, negative = inhibition, hits mostly inhibitors. AID 540256; calls by dose curve; tested in HEK293 cells; also: nearly all actives have a fitted effect of over 50% in size
* hit, by the source's call; i = inactive; ? = inconclusive; nt = no result shown; [ ] = remark or other dose. In the library only some 2.5% were active in any assay of this set; here they are far more common. % is scaled to controls: 0 for no effect and ±100 for the full control effect; potency is read from the fitted curve at half-maximal effect.

SMILES | VACV mCherry inh | Marburg entry inh | Vaccinia Venus | Lassa entry inh
CCCCN1CC[C@H]2C=CC[C@@H](C(=O)NC3CCCCC3)[C@H]2C1=O | i | nt | -18% | nt
CCN(CC)C(=O)CSc1nc2c(sc(=S)n2-c2ccccc2)c(=O)n1Cc1ccco1 | nt | 9.2µM* | nt | ?
Cn1c(OCc2cccnc2)nc2c1c(=O)n(Cc1ccc(Cl)cc1)c(=O)n2C | nt | ? | nt | 16µM*
CCN(C(=O)c1cnc(N2CCOCC2)c2ccccc12)c1cc(C)ccc1C | -14% | nt | -3% | 5µM*
COC(=O)[C@H](CO)N1C(=O)[C@@H]2[C@@H](C1=O)[C@H]1C=C[C@@H]2C1 | nt | nt | nt | 4%[46.1 µM]
CC(=O)C(=Nc1ccc(Cl)cc1Cl)NNc1cccc(Cl)c1 | -6%[1.46 µM] | ? | ? | 10µM*
OCCN(CCO)c1ccc(C(c2ccccc2Cl)c2ccc(N(CCO)CCO)cc2Cl)c(Cl)c1 | ? | -27% | ? | 11µM*
CC(=NNC(=O)c1ccncc1)c1ccc2ccccc2c1O | ? | 7.9µM* | 33% | 5µM*
CN(C)CCCNC(=O)C[C@H]1C[C@H](C(=O)N2CCCCC2)[C@@]2(CCc3ccccc3)c3[nH]c4ccc(Cl)cc4c3CCN2C1=O | 13µM* | nt | 14µM* | nt
Cc1cccc2c(=O)[nH]c3c(-c4nc(-c5ccc(Cl)cc5)cs4)c(O)cn3c12 | -11% | nt | -9% | nt
CC(C)N(C(=O)[C@H]1C[C@H](CC(=O)NCCC2=CCCCC2)C(=O)N2CCc3c([nH]c4cc(-c5ccco5)ccc34)[C@]12C)C(C)C | 10µM* | nt | 11µM* | nt
CC(C)(C)c1ccc(C(=O)C[n+]2cc(Br)cc(Br)c2)cc1 | -11% | nt | -10% | nt
O=C(C[n+]1ccncc1)c1ccc2ccccc2c1 | 23% | nt | 1% | nt
CCCCCN1N=C(C)CC1=O | i | -13%[46.1 µM] | -5% | 2µM*
COc1cc(CNc2ccc(O)cc2)cc(Br)c1OCc1ccccc1 | -11% | nt | -18% | nt
C#CCOCCOCCOCCNc1nc(N2CCN(C(=O)CCCCCCCCCCNC(=O)[C@H](CCCCN)n3cc(CCO)nn3)CC2)nc(N2CCN(C(=O)CCCCCCCCCCNC(=O)[C@H](CCCCN)n3cc(C[C@@H](C)CC)nn3)CC2)n1 | -27% | nt | 10µM* | nt
CCOc1cc(CNCCc2c[nH]c3ccccc23)cc(Cl)c1OCC | ? | ? | 11µM* | -19%
Cc1cc2nc(N3CCC(NC(C)c4nc(-c5ccccn5)no4)CC3)nc(C)c2cc1C (stereo not given) | -17% | nt | -13% | nt
CCCCCc1ccc(OCCOCCn2c[n+](C)c3ccccc32)c(CCCCC)c1 | 16µM* | nt | 11µM* | nt
FC(F)(F)c1nc(-c2cccnc2)ncc1-c1nnnn1-c1ccccc1 | nt | 1% | nt | -1%
CCCCCC(=O)N1C[C@@H](n2cc(C3CC3)nn2)[C@H](O)C[C@H]1c1ccccc1 | nt | nt | nt | 13%[46.1 µM]
COCc1ccc(C(=O)N2CCOc3c(cc(-c4cc(C)c5cccc(OC)c5n4)cc3OC)C2)o1 | -16% | nt | -8% | nt
Cc1cnc(-n2ncc(C(=O)NCc3ccncc3)c2C(C)C)nc1-c1ccc(F)cc1 | -22% | nt | -17% | nt
CCCCOc1ccc(-c2csc(N)n2)cc1[N+](=O)[O-] | ? | ? | -23% | ?
CCOC(=O)c1c(-c2ccc(OC)cc2)csc1NC(=O)CCN1CCOCC1 | -10% | 0%[46.1 µM] | -15% | ?
SMILES | VACV mCherry inh | Marburg entry inh | Vaccinia Venus | Lassa entry inh
COC(=O)c1[nH]c2cccc(Cl)c2c1NC(=O)CN(C)C1CCCCC1 | nt | 11µM* | -9% | -2%
O=C(N/N=C/c1c[nH]c2ccccc12)C1CC1c1ccccc1 (stereo not given) | -24% | ? | -19% | 2.8µM*
COC(=O)[C@]1(Cc2ccccc2)N[C@H](CN(C)C(=O)Nc2ccc(C(F)(F)F)cc2)[C@@H]2C(=O)N(Cc3ccccc3)C(=O)[C@@H]21 | ? | nt | 10µM* | nt
CCOC(=O)N1CCN(C(=O)CSCC(=O)Nc2nc(-c3ccc4c(c3)OCO4)cs2)CC1 | nt | ? | nt | 7%
COC(=O)c1c(-c2cccc3ccccc23)csc1NC(=O)Cc1ccc(OC)c(OC)c1 | nt | ? | ? | 11µM*
Fc1ccc(-c2ncn(C3CCNCC3)c2-c2ccnc(Oc3ccccc3)n2)cc1 | nt | nt | nt | 6.3µM*
C=CCN1CC[C@]23c4c5ccc(O)c4O[C@@H]2/C(=N/N=C2\CC[C@@]4(O)C6Cc7ccc(O)c8c7[C@@]4(CCN6CC=C)[C@@H]2O8)CC[C@@]3(O)C1C5 | nt | 4.5µM* | nt | 16µM*
CCOc1ccccc1C(=O)Nc1cccc(-c2ccc3nncn3n2)c1 | -3% | 7.1µM* | -18% | ?
O=C(CN1CCN(Cc2ccccc2)CC1)N/N=C/c1ccccc1F | 0%[7.34 µM] | 19%[46.1 µM] | -5%[7.34 µM] | 27%
COc1cc2c(cc1OC)CN(C(=O)[C@@H]1C[C@H](NCc3cn(C)c4ccccc34)CN1C1Cc3ccccc3C1)CC2 | -1% | nt | 1% | nt
COC(=O)C1=C(C(=O)OC)[C@@H]2Nc3ccccc3[C@@]23C[C@@H](C(=O)OC)N(C(=O)NC(C)(C)C)C3=N1 | nt | 2%[14.2 µM] | nt | nt
COc1ccc(NC(C)C(=O)N/N=C/c2cc(Br)ccc2OC)cc1 (stereo not given) | -19% | ? | -9% | ?
C=C(C(=O)c1ccccc1)C(NC(C)(C)C)c1ccccc1 (stereo not given) | 18µM* | ? | ? | ?
CSC1=N/C(=C\c2ccc(Cl)cc2)C(=O)N1N(C)C | i | -3%[46.1 µM] | 1% | 6%
COc1ccc(-c2csc(N3CCC(C(N)=O)(N4CCCCC4)CC3)n2)cc1 | ? | -38% | -26% | 23µM*
COc1cc(C=NO)nc(-c2ccccn2)c1 | ? | ? | ? | 1.3µM*
CN(CC(=O)NC(=O)NCc1ccccc1)Cc1cccc(Cl)c1Cl | 14µM* | 2% | ? | ?
CC1(C)Cc2ccccc2C(Nn2cnnc2)=N1 | -11% | 14% | -3% | 3%
O=C(OC1CNC(C#Cc2cc3ncnc(Nc4ccc(OCc5cccc(F)c5)c(Cl)c4)c3s2)C1)N1CCOCC1 (stereo not given) | nt | nt | nt | 2.8µM*
O=C(Nc1ccc(S(=O)(=O)N2CCCC2)cc1)c1ccc2c(=O)n3c(nc2c1)CCCCC3 | -12% | 2.5µM* | -4% | -2%
C[C@]1(C(=O)O)[C@@H]2CC[C@@H](O2)[C@@]1(C)C(=O)O | nt | 4.1µM* | nt | nt
Cc1c(Cl)cccc1NC(=O)CCC(=O)NNC(=O)c1ccccc1 | -1% | 8% | -8% | 2%
COC(=O)C1CCN(Cc2ccc3c(c2)CN(C(=O)C(C)N2CCOCC2)CCO3)CC1 (stereo not given) | -14% | nt | -5% | nt
Cc1ccccc1C(=O)Nc1ccc2c(c1)CCCN2C(=O)c1cccs1 | -18% | nt | 15% | 0.89µM*
Nc1cc(Cl)cc2c1-c1ccc(Cl)cc1C2O (stereo not given) | -20% | 10%[46.1 µM] | -11% | -12%[46.1 µM]
SMILES | VACV mCherry inh | Marburg entry inh | Vaccinia Venus | Lassa entry inh
Cc1cc(C)c(S(=O)(=O)/N=C2\C=C(NS(=O)(=O)c3ccccc3)C(=O)c3ccccc32)c(C)c1 | ? | ? | 2% | 23%[46.1 µM]
COC(=O)/C=c1\s/c(=C(/C#N)C(=O)N2CCOCC2)n(-c2ccccc2)c1=O | nt | -9% | nt | nt
CC(C)(C)c1cc(-c2csc(Nc3ccccc3)[n+]2Cc2ccc(C(=O)O)cc2)cc(C(C)(C)C)c1O | ? | 11µM* | -14% | -20%
COc1cc([C@@H]2C(C(C)=O)=C(O)C(=O)N2c2ccc(Br)cn2)ccc1O | nt | -9% | nt | nt
CC1(C)CC(=O)C(N=Nc2cc(Cl)c(Cl)c(Cl)c2)=C(O)C1 | -18% | -1%[46.1 µM] | ? | 4%
Cc1ccc(NC(=O)c2ccc([N+](=O)[O-])cc2)cc1S(=O)(=O)N(C)C | -12% | 19%[46.1 µM] | -1% | ?
CCN(CC)S(=O)(=O)c1ccc2c(c1)nc(SCC(N)=O)n2-c1ccc(OC)cc1 | nt | -10% | ? | 13µM*
